MRP-1 activ – MRP-1 activation | H69AR cells + doxorubicin, viability rescue, CellTiter-Glo | viability increase, % at 10 µM | 0.61% of 140,000 active | AID 799;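 active = viability gain under doxorubicin at or above a set limit, the compound median plus 3 SD, cut at about 4.7% in these data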;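 note: MRP-1 overexpressing cells given doxorubicin 25 µM after compound pretreatment; 18-22 h compound pretreatment then 72 h with doxorubicin before readout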
CYP2C9 act – CYP2C9 (human) activation; recombinant CYP2C9, luciferin-H conversion, luminescence; hits give high values; factor 1 = untreated enzyme, 0 = blocked; activation factor at 5 µM; P11712; AID 1024; 1.4% of 96,000 active;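 active = activation factor of 2 or more for CYP2C9 at a 5 µM dose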
CYP2C19 inh – inhibitors of human CYP2C19; CYP2C19 Supersomes, luciferin-H EGE luminescence, 30 min; 21% of 96,000 active; inhibition, % at 5 µM; P33261;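 active = CYP2C19 inhibition above a set limit at 5 µM in the primary screen, cut at about 50% in these data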
Target sequence (P33261 whole entry, looked up): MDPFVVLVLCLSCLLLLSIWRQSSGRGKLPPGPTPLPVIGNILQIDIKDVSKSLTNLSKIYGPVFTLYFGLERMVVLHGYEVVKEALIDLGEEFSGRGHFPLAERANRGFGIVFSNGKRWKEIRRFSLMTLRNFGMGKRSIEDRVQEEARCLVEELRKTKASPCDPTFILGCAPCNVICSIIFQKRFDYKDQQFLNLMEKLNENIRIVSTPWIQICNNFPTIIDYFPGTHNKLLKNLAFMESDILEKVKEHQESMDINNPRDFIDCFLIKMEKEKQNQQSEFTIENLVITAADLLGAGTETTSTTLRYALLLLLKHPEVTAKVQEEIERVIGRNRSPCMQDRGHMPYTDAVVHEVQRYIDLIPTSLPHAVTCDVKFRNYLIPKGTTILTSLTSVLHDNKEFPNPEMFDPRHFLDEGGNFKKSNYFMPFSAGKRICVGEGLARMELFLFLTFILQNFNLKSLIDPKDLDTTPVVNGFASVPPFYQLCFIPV
CYP2C9 inhib – blocks human cytochrome P450 2C9; P11712; CYP2C9 Supersomes, luciferin-H conversion, luminescence; AID 777; inhibition, % at 5 µM; 20% of 96,000 active;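 active = blocking of liver enzyme CYP2C9 beyond about 50% at 5 µM, limit read from the data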
MRP reversal – MRP-mediated drug resistance reversal; 0.04% of 85,000 active; differential viability (reversal), % at 10 µM; H69AR cells + 2 uM doxorubicin, CellTiter-Glo, 72 h;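 active = viability drop by adding the cancer drug above about 55%, with treated viability meeting a 40% cutoff, limit read from the data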;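 note: larger differential means the compound sensitizes cells more to doxorubicin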
CYP2C19 activ – increases human CYP2C19 enzyme activity; P33261; recombinant CYP2C19, luciferin-H EGE luminescence; hits give high values; 0 = fully inhibited enzyme, 1 = untreated enzyme; activation factor at 5 µM; 96,000 tested, under 10 active; AID 1025;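 active = activation factor of at least 2 at 5 µM in the primary screen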
Each line names hits and unclear results; the compound was inactive in the other large screens. Compounds with a hit are over-represented: about 21% of the library has one in this group of screens.

CSCCC(NC(=O)c1cc([N+](=O)[O-])ccc1Cl)C(=O)O (stereo unspecified)	none (no result: CYP2C9 act, CYP2C19 inh, CYP2C9 inhib, MRP reversal, CYP2C19 activ)
COC(=O)C1=C(N)Oc2cc(C)n(CC3CCCO3)c(=O)c2C1c1ccc(Cl)c(Cl)c1 (stereo unspecified)	CYP2C19 inh 72, CYP2C9 inhib 81
COc1ccccc1OCc1nnc(SCC(=O)NCc2ccco2)n1Cc1ccco1	CYP2C19 inh 62, CYP2C9 inhib 58
COc1ccc(NC(=O)c2cccc(S(=O)(=O)Nc3ccc(Br)cc3)c2)cn1	none (no result: CYP2C9 act, CYP2C19 inh, CYP2C9 inhib, MRP reversal, CYP2C19 activ)
CC(C#N)On1c(SC(C)C#N)nc2ccccc2c1=O (stereo unspecified)	none
CCOC(=O)C1=C(C)OC(N)=C(C#N)C1c1cc(F)ccc1F (stereo unspecified)	CYP2C19 inh 83
N#CC1=C(N)Oc2n[nH]c(-c3ccc(F)cc3)c2C1c1ccncc1 (stereo unspecified)	CYP2C9 inhib 69
CC(NC(=O)CCCN1C(=O)c2ccccc2C1=O)c1ccc2c(c1)CCCC2 (stereo unspecified)	CYP2C19 inh 83, CYP2C9 inhib 90 (no result: MRP reversal)
COc1cccc(Oc2cn[nH]c2-c2ccc(O)cc2O)c1	CYP2C19 inh 98, CYP2C9 inhib 97
C#CCSc1nc(-c2ccccc2)cc(C(F)(F)F)c1C#N	none (no result: MRP reversal)
CCn1c2ccccc2c2cc(N)ccc21	CYP2C19 inh 93
Nc1c(C(=O)OCC2CCCO2)c2nc3ccccc3nc2n1-c1ccc2c(c1)OCCO2 (stereo unspecified)	CYP2C19 inh 54.0, CYP2C9 inhib 58.6
Cc1cc(C)n(-c2ccc(C(=O)OCc3nnc(-c4ccccc4)o3)cc2)n1	none
CN1C(=O)CC(C(=O)O)SC1=Nc1cccc(C(F)(F)F)c1 (stereo unspecified)	none (no result: CYP2C9 act, CYP2C19 inh, CYP2C9 inhib, CYP2C19 activ)
Cc1ccc(-n2nnnc2SCC(=O)NCCC2=CCCCC2)c(C)c1	CYP2C19 inh 71, CYP2C9 inhib 80
CCOC(=O)C1CCCN(C(=O)Cn2nc(Cc3cccnc3)c3ccccc3c2=O)C1 (stereo unspecified)	none
CC1=CC(C)(C)N(C(=O)CSc2nnc(C)s2)c2ccc(C)cc21	none (no result: MRP reversal)
CCCC1=C(C(=O)OCC)C(c2ccc(OC)c(C)c2OC)C(C#N)=C(N)O1 (stereo unspecified)	none (no result: CYP2C9 act, CYP2C19 inh, CYP2C9 inhib, MRP reversal, CYP2C19 activ)
Cc1nn(Cc2ccccc2)c(Cl)c1C(=O)NC(C)(C)C	none (no result: CYP2C9 act, CYP2C19 inh, CYP2C9 inhib, MRP reversal, CYP2C19 activ)
CC1CCCC(C)N1C(=O)c1cc2ncc(CCCl)cn2n1 (stereo unspecified)	none (no result: CYP2C9 act, CYP2C19 inh, CYP2C9 inhib, MRP reversal, CYP2C19 activ)
Cc1noc(C)c1CSc1nnc(-c2ccncc2)n1-c1cccc(Cl)c1C	CYP2C19 inh 99.7, CYP2C9 inhib 94.4
COc1ccc(CCNS(=O)(=O)c2ccc3c(c2)OCCO3)cc1	CYP2C19 inh 75.6
CCOC(=O)n1n[n+]([O-])c2ccccc21	none (no result: CYP2C9 act, CYP2C19 inh, CYP2C9 inhib, MRP reversal, CYP2C19 activ)
CCOC(=O)c1c(NC(=O)c2ccn(CC)n2)sc2c1CCCC2	CYP2C19 inh 54.6, CYP2C9 inhib 68.1
CS(=O)(=O)Nc1ccc2c3c(cccc13)CC2	CYP2C9 act 2.5 (no result: MRP-1 activ)
COC(=O)c1cn(C(C)C(=O)NCc2ccco2)c2ccccc12 (stereo unspecified)	CYP2C19 inh 59.3
O=C(c1c(F)c(F)c(F)c(F)c1F)N1CCN(c2cccc(C(F)(F)F)c2)CC1	none
O=C(CSc1ccccn1)Nc1nc2ccc(Br)cc2s1	none (no result: MRP reversal)
CCCOC(=O)c1ccc(Oc2coc3c(CN(CC)CC)c(O)ccc3c2=O)cc1	none (no result: CYP2C9 act, CYP2C19 inh, CYP2C9 inhib, MRP reversal, CYP2C19 activ)
CCn1c(SCC(=O)NCCOc2ccccc2)nc2ccccc2c1=O	CYP2C19 inh 69, CYP2C9 inhib 57
O=S(=O)(c1ccccc1)N1C2CCC1CC(O)(c1cccnc1)C2 (stereo unspecified)	none
O=[N+]([O-])c1ccc2c(c1)C(N1CCOCC1)/C(=C/COc1ccc3ccccc3c1Br)O2 (stereo unspecified)	CYP2C19 inh 52 (no result: MRP reversal)
[O-]C1=N/[N+](=C/c2ccccc2Cl)CC1	none
O=C(CSc1nnnn1C1CCCCC1)NCCc1ccccc1	none
Cc1ccc(C(=O)N(c2ccccn2)C(C)c2ccco2)cc1C (stereo unspecified)	none (no result: MRP reversal)
O=c1nc2sc3ccccc3n2c(=O)n1-c1cccc(Cl)c1	CYP2C19 inh 68
Cc1cc(F)ccc1S(=O)(=O)Nc1ccccc1C(=O)Nc1ccccc1N1CCOCC1	CYP2C19 inh 83, CYP2C9 inhib 87
Cc1ccc2c3c(c(SCC(=O)Nc4nccs4)nc2c1)CCCC3	none (no result: MRP reversal)
COc1ccc(CNC(=O)c2cc(-c3cccs3)on2)cc1	none
Cn1cc(NC(=O)c2cc(NC(=O)c3cc(NC=O)cn3C)cn2C)cc1C(=O)NCCC(=N)N	none (no result: MRP-1 activ, CYP2C9 act, CYP2C19 inh, CYP2C9 inhib, CYP2C19 activ)
O=C(NCCCn1ccnc1)NC(C(F)(F)F)C(F)(F)F	CYP2C19 inh 80, CYP2C9 inhib 68
CCOc1cc(CNCCc2ccc(S(N)(=O)=O)cc2)ccc1OCc1ccc(Cl)cc1	CYP2C19 inh 54 (no result: MRP reversal)
CC(=O)Nc1ccc2c(c1)nc(CCN1CCN(C)CC1)n2C	none
O=C(NC(=S)Nc1nc2ccccc2s1)c1ccco1	none (no result: CYP2C9 act, CYP2C19 inh, CYP2C9 inhib, MRP reversal, CYP2C19 activ)
CCN(Cc1ccccc1)Cc1cccc([N+](=O)[O-])c1	none (no result: MRP reversal)
Cc1cccc(CSCCNC(=S)Nc2ccccc2)c1	none (no result: CYP2C9 act, CYP2C19 inh, CYP2C9 inhib, MRP reversal, CYP2C19 activ)
Cc1ccc(SCc2[nH]nc3c2C(c2cccnc2)C(C#N)=C(N)O3)cc1 (stereo unspecified)	CYP2C9 inhib 78
Cn1c(=O)c2c(-c3ccncc3)c3c(nc2n(C)c1=O)-c1ccccc1C3=O	none (no result: MRP-1 activ, CYP2C9 act, CYP2C19 inh, CYP2C9 inhib, CYP2C19 activ)
O=C1c2ccccc2C(=O)N1CC1=CCS(=O)(=O)C1	none
Cc1cc(C(=O)OC(C)C(=O)Nc2nc(-c3ccccc3)cs2)c(C)o1 (stereo unspecified)	CYP2C19 inh 89, CYP2C9 inhib 96 (no result: MRP reversal)

Screening results deposited in PubChem BioAssay by several laboratories.
